Publication PMC4336329 (PLoS ONE, 2015)
Out of some 310,000 compounds screened, about 14,000 (4.5%) showed an effect of 50% or more. The effect is printed as a negative number. The entries come from a sample that favours strong results as a whole.
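Also: peak tail current of the secondary pulse compared with the same well before compound.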

The molecules below were run against human ether-à-go-go-related gene (hERG) potassium channel (human, UniProt Q12809) (assay: primary screen, population patch clamp on CHO cells stably expressing hERG; higher = less effect of the substance).
human ether-à-go-go-related gene (hERG) potassium channel, sequence (Q12809 whole entry, looked up): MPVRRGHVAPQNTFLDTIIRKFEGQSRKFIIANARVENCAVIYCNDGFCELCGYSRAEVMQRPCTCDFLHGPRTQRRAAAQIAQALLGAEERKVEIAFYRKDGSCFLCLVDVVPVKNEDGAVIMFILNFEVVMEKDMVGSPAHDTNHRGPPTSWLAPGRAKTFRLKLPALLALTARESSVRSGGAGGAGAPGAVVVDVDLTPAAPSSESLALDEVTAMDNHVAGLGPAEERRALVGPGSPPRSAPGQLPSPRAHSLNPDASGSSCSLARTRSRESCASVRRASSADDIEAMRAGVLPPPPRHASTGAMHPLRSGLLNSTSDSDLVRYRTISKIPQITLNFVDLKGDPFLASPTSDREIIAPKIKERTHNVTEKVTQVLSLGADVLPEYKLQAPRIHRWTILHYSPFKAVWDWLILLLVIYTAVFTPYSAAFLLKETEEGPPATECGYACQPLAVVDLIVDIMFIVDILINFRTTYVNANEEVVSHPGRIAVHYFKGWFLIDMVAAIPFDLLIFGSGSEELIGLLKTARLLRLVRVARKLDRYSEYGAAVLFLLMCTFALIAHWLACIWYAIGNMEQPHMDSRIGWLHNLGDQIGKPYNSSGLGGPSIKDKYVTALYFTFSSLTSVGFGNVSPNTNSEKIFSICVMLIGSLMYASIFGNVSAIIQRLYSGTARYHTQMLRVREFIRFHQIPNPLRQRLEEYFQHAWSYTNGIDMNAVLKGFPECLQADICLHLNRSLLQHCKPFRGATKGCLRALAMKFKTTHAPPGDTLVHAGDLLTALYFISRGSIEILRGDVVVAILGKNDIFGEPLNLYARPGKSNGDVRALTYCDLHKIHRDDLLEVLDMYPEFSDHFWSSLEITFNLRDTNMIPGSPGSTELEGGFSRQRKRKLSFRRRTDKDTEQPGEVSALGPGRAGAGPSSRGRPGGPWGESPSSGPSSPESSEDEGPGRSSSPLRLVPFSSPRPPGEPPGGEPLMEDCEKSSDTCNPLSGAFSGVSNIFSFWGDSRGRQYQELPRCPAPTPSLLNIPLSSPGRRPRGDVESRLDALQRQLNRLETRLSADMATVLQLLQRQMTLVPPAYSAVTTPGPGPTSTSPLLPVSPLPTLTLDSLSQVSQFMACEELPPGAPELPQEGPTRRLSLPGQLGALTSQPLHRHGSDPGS
O=C(NCc1ccc(Cl)cc1)c1cc2c(s1)CS(=O)(=O)C2 was tested, and the “hERG current change (%, negative = inhibition) at 10uM” value was -15.1%.
For O=S(=O)(c1ccc(N2CCOCC2)c(Cl)c1)N1CCOCC1, the “hERG current change (%, negative = inhibition) at 10uM” value was 15.5%.
Cc1nn(C)cc1C(C)Nc1nc2nonc2nc1N1CCCCC1 (centres unmarked) was tested, and the “hERG current change (%, negative = inhibition) at 10uM” value was 0.196%.
CC(=O)c1ccc(NC(=O)N2CCN(c3ccc(C)cc3)C(C)C2)cc1 (centres unmarked) was tested, and the “hERG current change (%, negative = inhibition) at 10uM” value was -19.6%.
For C/C(=N\NC(=O)CN1CCN(Cc2ccccc2)CC1)c1ccncc1, the “hERG current change (%, negative = inhibition) at 10uM” value was -35.8%.
With COc1ccccc1C(=O)NCCC(=O)N(C)CC(=O)Nc1ccc(Cl)cc1 the “hERG current change (%, negative = inhibition) at 10uM” value was -31.9%.
In the case of O=C(N/N=C/c1ccco1)c1cc(-c2cccs2)[nH]n1, the “hERG current change (%, negative = inhibition) at 10uM” value is reported as 1.93%.
With Cn1cccc1Cc1nnc(SCC(=O)Nc2ccccc2F)n1-c1ccc(F)cc1 the “hERG current change (%, negative = inhibition) at 10uM” value was -17.4%.
O=C(/C=C/c1cccnc1)c1ccc([N+](=O)[O-])cc1 was tested, and the “hERG current change (%, negative = inhibition) at 10uM” value was -42.3%.
For COC(=O)CSc1nnc(-c2ccoc2C)n1-c1ccc(OC)cc1, the “hERG current change (%, negative = inhibition) at 10uM” value was -18.3%.
COc1ccccc1N1CCN(C(=O)c2ccc(-c3nc4ccccc4s3)o2)CC1 was tested, and the “hERG current change (%, negative = inhibition) at 10uM” value was -3.16%.
For CC1(C)CC(NC(=O)c2cc(Cl)ccc2Cl)CC(C)(C)N1, the “hERG current change (%, negative = inhibition) at 10uM” value was -1.21%.
For O=C(CSc1nnc(-c2ccco2)c(-c2ccco2)n1)c1ccccc1, the “hERG current change (%, negative = inhibition) at 10uM” value was 4.5%.
In the case of Cc1nc2ccccn2c1C(=O)N/N=C/c1ccccc1[N+](=O)[O-], the “hERG current change (%, negative = inhibition) at 10uM” value is reported as 2.26%.
For Cc1ccc2c(CC(=O)OC3CCOC3=O)coc2c1 (centres unmarked), the “hERG current change (%, negative = inhibition) at 10uM” value was 3.85%.
CCOc1ccc(N(CC(=O)NCC2CCCO2)S(=O)(=O)c2ccc(C)cc2)cc1 (centres unmarked) was tested, and the “hERG current change (%, negative = inhibition) at 10uM” value was -10.3%.
In the case of OC[C@@H]1CCCN1Cc1cn(-c2ccccc2)nc1-c1ccc2c(c1)OCO2, the “hERG current change (%, negative = inhibition) at 10uM” value is reported as -24.2%.
For Cc1ccc(OCCCCNC2CCCCC2)c(C)c1.O=C(O)C(=O)O, the “hERG current change (%, negative = inhibition) at 10uM” value was -42.8%.
With O=C(NCCc1nc2ccccc2[nH]1)/C(=C/c1ccco1)NC(=O)c1ccccc1Br the “hERG current change (%, negative = inhibition) at 10uM” value was -64.9%.
In the case of O=C(NC(NC1CCS(=O)(=O)C1)C(=O)c1ccccc1)c1ccc(Cl)cc1 (centres unmarked), the “hERG current change (%, negative = inhibition) at 10uM” value is reported as -51.6%.
COc1ccc(NC(=O)NCc2ccncc2)cc1 was tested, and the “hERG current change (%, negative = inhibition) at 10uM” value was 13.8%.
Cc1ccc(C2=NN(S(C)(=O)=O)C(c3cccs3)C2)cc1 (centres unmarked) was tested, and the “hERG current change (%, negative = inhibition) at 10uM” value was -4.62%.
For COC(=O)c1cn(-c2ccccc2)nc1-c1cccnc1, the “hERG current change (%, negative = inhibition) at 10uM” value was -28.5%.
In the case of COC(=O)C(O)(c1ccc(NC(=O)c2ccco2)c(OC)c1)C(F)(F)F (centres unmarked), the “hERG current change (%, negative = inhibition) at 10uM” value is reported as -6.24%.
In the case of CCN(CC)CCOC(=O)c1ccc(Cl)cc1Cl.Cl, the “hERG current change (%, negative = inhibition) at 10uM” value is reported as -55.4%.
COCCn1c(SCC(=O)Nc2cc(C(C)(C)C)nn2-c2ccccc2)nc2ccccc2c1=O was tested, and the “hERG current change (%, negative = inhibition) at 10uM” value was -4.39%.
In the case of CC(C)(C)n1ncc2c(=O)n(CC(=O)c3ccccc3)cnc21, the “hERG current change (%, negative = inhibition) at 10uM” value is reported as -10.4%.
For CSC1=C(C#N)C(c2ccc(Cl)cc2)C2=C(CC(C)(C)CC2=O)N1 (centres unmarked), the “hERG current change (%, negative = inhibition) at 10uM” value was -6.94%.
With O=C(COC(=O)c1cccnc1Nc1ccccc1F)NCCN1C(=O)CSC1=O the “hERG current change (%, negative = inhibition) at 10uM” value was -27.7%.
With COc1ccc(CCNCc2ccc(Br)cc2)cc1OC.O=C(O)C(=O)O the “hERG current change (%, negative = inhibition) at 10uM” value was -62.9%.
Cc1ccc(C(=O)N/C(=C\c2cccs2)C(=O)NCCCN2CCOCC2)cc1 was tested, and the “hERG current change (%, negative = inhibition) at 10uM” value was -61.4%.
In the case of CCOc1cc2c(cc1OCC)-n1cccc1C(c1cccc([N+](=O)[O-])c1)NC2.Cl (centres unmarked), the “hERG current change (%, negative = inhibition) at 10uM” value is reported as -59.9%.
With Cc1c(C)n(C)c2ccc(C(=O)NCCCN3CCCCC3C)cc12 (centres unmarked) the “hERG current change (%, negative = inhibition) at 10uM” value was -19.6%.
With Cc1ccc(OCC(=O)NC2CCCC2)c(C)c1 the “hERG current change (%, negative = inhibition) at 10uM” value was 2.93%.
In the case of O=C(CON=C1c2ccccc2-c2ccccc21)NC12CC3CC(CC(C3)C1)C2, the “hERG current change (%, negative = inhibition) at 10uM” value is reported as -7.23%.
For CC(C)(OC(=O)c1ccc(C(F)(F)F)cc1)c1cc2ccccc2c(=O)o1, the “hERG current change (%, negative = inhibition) at 10uM” value was 14.6%.
O=C(CS)Nc1ccc2ccccc2c1 was tested, and the “hERG current change (%, negative = inhibition) at 10uM” value was 20.8%.
In the case of Cc1ccc(CNC(=O)CCC(=O)Nc2nnc(C3CCCCC3)s2)cc1, the “hERG current change (%, negative = inhibition) at 10uM” value is reported as 17.6%.
For Cc1nn2c(-c3cccc(NC(=O)c4ccco4)c3)nnc2c2ccccc12, the “hERG current change (%, negative = inhibition) at 10uM” value was -5.38%.
In the case of COc1ccc(Cc2nc3ccc(C(=O)N(C)C(C)c4ccon4)cc3o2)cc1 (centres unmarked), the “hERG current change (%, negative = inhibition) at 10uM” value is reported as -3.64%.
For CCn1cc(CNCc2cn[nH]c2-c2cc3ccccc3o2)cn1, the “hERG current change (%, negative = inhibition) at 10uM” value was -14.1%.
With Cc1ccc(NC(=O)C(=O)NCc2ccc(/C=N/NC(=O)c3c(C)nc4ccccn34)o2)cc1 the “hERG current change (%, negative = inhibition) at 10uM” value was 1.37%.
For COCc1c(C(=O)NCc2ccccc2CN2CCCC2)oc2ccccc12, the “hERG current change (%, negative = inhibition) at 10uM” value was -66.4%.
OCCC1CN(C2CCN(c3ccccc3)CC2)CCN1Cc1ccc(F)c(F)c1 (centres unmarked) was tested, and the “hERG current change (%, negative = inhibition) at 10uM” value was -71.2%.
With CSc1ccc(CNC(=O)C2CCC(=O)N(Cc3cccc(F)c3)C2)cc1 (centres unmarked) the “hERG current change (%, negative = inhibition) at 10uM” value was -62.4%.
In the case of Cc1ccc[n+](Cc2ccc([N+](=O)[O-])cc2)c1.[Br-], the “hERG current change (%, negative = inhibition) at 10uM” value is reported as 27.1%.
In the case of CCCc1cc(=O)oc2c(C)c(OCC(=O)NCCCn3ccnc3)ccc12, the “hERG current change (%, negative = inhibition) at 10uM” value is reported as -75.3%.
For COc1ccc2c(c1)C(NS(=O)(=O)OCC(Cl)(Cl)Cl)CCC2 (centres unmarked), the “hERG current change (%, negative = inhibition) at 10uM” value was -0.647%.
In the case of CCCCN(CC)CCNC(=O)CN1C(=O)COc2ccc(S(=O)(=O)N3CCCC3)cc21, the “hERG current change (%, negative = inhibition) at 10uM” value is reported as -3.34%.
For Cc1ccc(CN2CCN(Cc3cccc(-n4cccn4)c3)CC2CCO)cc1 (centres unmarked), the “hERG current change (%, negative = inhibition) at 10uM” value was -74.5%.
In the case of COc1ccc2[nH]c3c(NCCCN4CCCC4=O)ncnc3c2c1, the “hERG current change (%, negative = inhibition) at 10uM” value is reported as -14.6%.
With O=C(N/N=C1\C(=O)c2cccc3cccc1c23)c1ccc(O)cc1 the “hERG current change (%, negative = inhibition) at 10uM” value was 8.35%.
For O=C(O)C/C(=C\c1ccc(Cl)cc1)c1nc2ccccc2o1, the “hERG current change (%, negative = inhibition) at 10uM” value was 6.78%.
